Six molecules from PubChem BioAssay can be followed below.

Activity calls are given as the source filed them.

Assay [1] in a line: small molecules captured by biotinylated probe aFSTL3 – biochemical, small-molecule microarray, fluorescence 635/667, stem cell growth factor project, primary screen (AID 1064).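 Note: measures binding of the biotinylated anti-FSTL3 antibody to printed compounds.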 The following applies: higher = more signal.
The nature of assay [2]: binders from COS7 lysate, DM2A8 probe, primary screen, torsin A project, cell lysate, small-molecule microarray, fluorescence 635/667 (AID 1065). As to conditions: higher = more signal, COS7 lysate expressing mutant human TOR1A.
Assay [3] in a line: small molecules captured by biotinylated probe aFGF2 – biochemical, small-molecule microarray, fluorescence 635/667, stem cell growth factor project, primary screen (AID 1067).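 Note: measures binding of biotinylated aFGF2 protein to printed compounds on slides; z-score merges feature fluorescence and signal-to-noise across triplicate slides.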 The following applies: higher = more signal.
The nature of assay [4]: small molecules captured by biotinylated probe aFGF10 – biochemical, small-molecule microarray, fluorescence 635/667, stem cell growth factor project, primary screen (AID 1071).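 Note: score merges 667 nm spot intensity and signal to noise from triplicate slides.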 The following applies: higher = more signal.
In assay [5] the target is Neurogenic locus notch homolog protein 2 (Homo sapiens) (UniProt Q04721). As to the kind of experiment: small molecules binding Notch2 protein – biochemical, small-molecule microarray, 635 nm fluorescence, stem cell growth factors, primary screen (AID 1073). The following applies: higher = more signal.
For assay [6], the target named is Pro-neuregulin-1, membrane-bound isoform (Homo sapiens) (UniProt Q02297). In words: small molecules binding neuregulin-1 protein – biochemical, small-molecule microarray, fluorescence 635/667, psychiatric disease protein project, primary screen (AID 1075).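 Note: score combines 667 nm spot fluorescence with signal to noise.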 As to conditions: NRG1 binding, 635 nm fluorescence, higher = more signal.
Pro-neuregulin-1, membrane-bound isoform (Homo sapiens), sequence (Q02297 whole entry, looked up, the tested form may be a part, canonical isoform): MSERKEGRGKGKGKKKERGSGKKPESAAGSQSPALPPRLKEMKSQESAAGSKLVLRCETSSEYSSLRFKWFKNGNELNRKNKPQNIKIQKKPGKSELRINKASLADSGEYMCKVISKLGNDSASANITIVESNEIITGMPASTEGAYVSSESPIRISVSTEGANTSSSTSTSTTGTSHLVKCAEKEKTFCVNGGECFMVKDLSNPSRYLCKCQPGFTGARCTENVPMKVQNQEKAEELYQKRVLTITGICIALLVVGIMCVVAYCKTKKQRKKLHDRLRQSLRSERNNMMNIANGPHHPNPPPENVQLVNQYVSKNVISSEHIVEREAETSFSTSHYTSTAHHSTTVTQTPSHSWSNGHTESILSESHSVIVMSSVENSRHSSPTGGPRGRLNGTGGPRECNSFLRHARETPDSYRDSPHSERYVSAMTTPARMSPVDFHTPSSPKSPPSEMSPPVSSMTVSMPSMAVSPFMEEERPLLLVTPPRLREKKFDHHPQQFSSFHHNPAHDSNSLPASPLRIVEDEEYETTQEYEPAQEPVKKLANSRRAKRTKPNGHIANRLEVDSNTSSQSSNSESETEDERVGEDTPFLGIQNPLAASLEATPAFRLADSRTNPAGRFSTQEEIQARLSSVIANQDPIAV
Assay [7] concerns Neuregulin-1 EGF-like domain. In words: small molecules binding NRG1 EGF domain – biochemical, small-molecule microarray, 635 nm fluorescence, primary screen (AID 1081).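 Note: binding of the protein to compounds printed on small-molecule microarray slides.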 As to conditions: higher = more signal.
A short description of assay [8]: FRG1 expression reporter modulators in myotubes – cell-based, C2C12 myotubes, firefly/Renilla luciferase, luminescence, FRG1 inhibition for FSHD, primary screen (AID 1084). The following applies: FRG1 promoter luciferase, higher = more signal, called active from +8 up or from −8 down.
A short description of assay [9]: small molecules captured by biotinylated probe aFST – biochemical, small-molecule microarray, fluorescence 635/667, stem cell growth factor project, primary screen (AID 1086).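 Note: score merges 667 nm fluorescence with signal-to-noise of each printed compound spot.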 The following applies: higher = more signal.
A short description of assay [10]: binders of probe aHhip on microarray, primary screen, stem cell growth factor project, biochemical, small-molecule microarray, fluorescence 635/667 (AID 1087).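 Note: score merges spot fluorescence at 667nm with spot signal to noise ratio.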 As to conditions: higher = more signal.
The test system of assay [11] is PRMT1 (protein arginine N-methyltransferase 1). In words: small molecules binding arginine methyltransferase PRMT1 – biochemical, small-molecule microarray, 635 nm fluorescence, primary screen (AID 1088).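 Note: binding of Prmt1 protein to compounds spotted on small-molecule microarray slides.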 The following applies: higher = more signal.
Assay [12] in a line: growth effects on S. cerevisiae YJM789 – YJM789 clinical isolate, OD600, 24 h, basal, primary screen (AID 1089).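 Note: growth of clinical yeast isolate S. cerevisiae YJM 789 seeded 1000 cells per well; test concentration not given here.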 The following applies: higher = more signal, called active from +8 up or from −8 down.
Assay [13] is described as follows: S. pombe growth modifiers, basal conditions – strain 972, OD600, 24 h, no modulator, primary screen (AID 1090).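 Note: basal condition with compound alone and no growth modifier present; test concentration not given here.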 The following applies: S. pombe 972 growth, higher = more signal, called active from +8 up or from −8 down.
Assay [14] in a line: budding yeast growth modifiers under rapamycin – strain BY4716, OD600, 96 h, primary screen (AID 1091). Note: test concentration not given here. As to conditions: S. cerevisiae BY4716 + rapamycin, higher = more signal, called active from +8 up or from −8 down.
Assay [15] deals with Torsin-1A-interacting protein 2 (Homo sapiens) (UniProt Q8NFQ8). As to the kind of experiment: small molecules binding lysate-expressed LULL1 – cell lysate, human LULL1 lysate, 635/667 nm fluorescence, primary screen (AID 1092).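 Note: probe is lysate of COS7 cells overexpressing human LULL1; score merges per-feature 667 nm fluorescence with signal-to-noise.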 As to conditions: small-molecule microarray, hLULL1 lysate binding, 635 nm fluorescence; higher = more signal.
Torsin-1A-interacting protein 2 (Homo sapiens), sequence (Q8NFQ8 whole entry, looked up): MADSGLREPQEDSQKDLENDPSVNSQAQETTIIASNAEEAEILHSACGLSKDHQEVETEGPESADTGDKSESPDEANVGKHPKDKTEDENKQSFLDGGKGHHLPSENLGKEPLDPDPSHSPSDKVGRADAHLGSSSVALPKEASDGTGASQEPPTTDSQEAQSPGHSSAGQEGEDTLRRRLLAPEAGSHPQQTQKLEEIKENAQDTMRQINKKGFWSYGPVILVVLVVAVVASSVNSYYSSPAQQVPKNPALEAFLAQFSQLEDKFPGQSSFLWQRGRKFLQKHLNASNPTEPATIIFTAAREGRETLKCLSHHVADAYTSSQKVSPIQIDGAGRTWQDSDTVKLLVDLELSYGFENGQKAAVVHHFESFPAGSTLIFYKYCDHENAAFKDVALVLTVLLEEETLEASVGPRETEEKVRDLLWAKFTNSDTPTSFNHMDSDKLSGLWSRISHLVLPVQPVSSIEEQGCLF
Assay [16] is described as follows: optical density change of DRC41 E. coli – strain DRC41, OD650, 24 h, E. coli filamentation project, primary screen (AID 1093).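 Note: MC1000 strain lacking acrAB efflux and sulA so SOS filamentation is blocked; test concentration not given here.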 The following applies: E. coli DRC41 growth, higher = more signal, called active from +8 up or from −8 down.
Assay [17] is described as follows: probe aLefty2 binding to arrayed compounds – biochemical, biotinylated probe, 635/667 nm fluorescence, primary screen (AID 1094).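 Note: score merges spot fluorescence near 667 nm with spot signal-to-noise ratio.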 As to conditions: small-molecule microarray, higher = more signal.
Assay [18] relates to Noggin (protein binding on small-molecule microarray). As to the kind of experiment: small molecules binding Noggin protein – biochemical, 635/667 nm fluorescence, primary screen (AID 1095).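 Note: score merges 667 nm feature fluorescence with signal to noise over triplicate slides.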 The following applies: 635 nm fluorescence, higher = more signal.
In assay [19] the target is Neurogenic locus notch homolog protein 3 (Homo sapiens) (UniProt Q9UM47). In words: small molecules binding NOTCH3 protein – biochemical, 635/667 nm fluorescence, primary screen (AID 1096). As to conditions: small-molecule microarray, 635 nm fluorescence, higher = more signal.
Neurogenic locus notch homolog protein 3 (Homo sapiens), sequence (Q9UM47 whole entry, looked up): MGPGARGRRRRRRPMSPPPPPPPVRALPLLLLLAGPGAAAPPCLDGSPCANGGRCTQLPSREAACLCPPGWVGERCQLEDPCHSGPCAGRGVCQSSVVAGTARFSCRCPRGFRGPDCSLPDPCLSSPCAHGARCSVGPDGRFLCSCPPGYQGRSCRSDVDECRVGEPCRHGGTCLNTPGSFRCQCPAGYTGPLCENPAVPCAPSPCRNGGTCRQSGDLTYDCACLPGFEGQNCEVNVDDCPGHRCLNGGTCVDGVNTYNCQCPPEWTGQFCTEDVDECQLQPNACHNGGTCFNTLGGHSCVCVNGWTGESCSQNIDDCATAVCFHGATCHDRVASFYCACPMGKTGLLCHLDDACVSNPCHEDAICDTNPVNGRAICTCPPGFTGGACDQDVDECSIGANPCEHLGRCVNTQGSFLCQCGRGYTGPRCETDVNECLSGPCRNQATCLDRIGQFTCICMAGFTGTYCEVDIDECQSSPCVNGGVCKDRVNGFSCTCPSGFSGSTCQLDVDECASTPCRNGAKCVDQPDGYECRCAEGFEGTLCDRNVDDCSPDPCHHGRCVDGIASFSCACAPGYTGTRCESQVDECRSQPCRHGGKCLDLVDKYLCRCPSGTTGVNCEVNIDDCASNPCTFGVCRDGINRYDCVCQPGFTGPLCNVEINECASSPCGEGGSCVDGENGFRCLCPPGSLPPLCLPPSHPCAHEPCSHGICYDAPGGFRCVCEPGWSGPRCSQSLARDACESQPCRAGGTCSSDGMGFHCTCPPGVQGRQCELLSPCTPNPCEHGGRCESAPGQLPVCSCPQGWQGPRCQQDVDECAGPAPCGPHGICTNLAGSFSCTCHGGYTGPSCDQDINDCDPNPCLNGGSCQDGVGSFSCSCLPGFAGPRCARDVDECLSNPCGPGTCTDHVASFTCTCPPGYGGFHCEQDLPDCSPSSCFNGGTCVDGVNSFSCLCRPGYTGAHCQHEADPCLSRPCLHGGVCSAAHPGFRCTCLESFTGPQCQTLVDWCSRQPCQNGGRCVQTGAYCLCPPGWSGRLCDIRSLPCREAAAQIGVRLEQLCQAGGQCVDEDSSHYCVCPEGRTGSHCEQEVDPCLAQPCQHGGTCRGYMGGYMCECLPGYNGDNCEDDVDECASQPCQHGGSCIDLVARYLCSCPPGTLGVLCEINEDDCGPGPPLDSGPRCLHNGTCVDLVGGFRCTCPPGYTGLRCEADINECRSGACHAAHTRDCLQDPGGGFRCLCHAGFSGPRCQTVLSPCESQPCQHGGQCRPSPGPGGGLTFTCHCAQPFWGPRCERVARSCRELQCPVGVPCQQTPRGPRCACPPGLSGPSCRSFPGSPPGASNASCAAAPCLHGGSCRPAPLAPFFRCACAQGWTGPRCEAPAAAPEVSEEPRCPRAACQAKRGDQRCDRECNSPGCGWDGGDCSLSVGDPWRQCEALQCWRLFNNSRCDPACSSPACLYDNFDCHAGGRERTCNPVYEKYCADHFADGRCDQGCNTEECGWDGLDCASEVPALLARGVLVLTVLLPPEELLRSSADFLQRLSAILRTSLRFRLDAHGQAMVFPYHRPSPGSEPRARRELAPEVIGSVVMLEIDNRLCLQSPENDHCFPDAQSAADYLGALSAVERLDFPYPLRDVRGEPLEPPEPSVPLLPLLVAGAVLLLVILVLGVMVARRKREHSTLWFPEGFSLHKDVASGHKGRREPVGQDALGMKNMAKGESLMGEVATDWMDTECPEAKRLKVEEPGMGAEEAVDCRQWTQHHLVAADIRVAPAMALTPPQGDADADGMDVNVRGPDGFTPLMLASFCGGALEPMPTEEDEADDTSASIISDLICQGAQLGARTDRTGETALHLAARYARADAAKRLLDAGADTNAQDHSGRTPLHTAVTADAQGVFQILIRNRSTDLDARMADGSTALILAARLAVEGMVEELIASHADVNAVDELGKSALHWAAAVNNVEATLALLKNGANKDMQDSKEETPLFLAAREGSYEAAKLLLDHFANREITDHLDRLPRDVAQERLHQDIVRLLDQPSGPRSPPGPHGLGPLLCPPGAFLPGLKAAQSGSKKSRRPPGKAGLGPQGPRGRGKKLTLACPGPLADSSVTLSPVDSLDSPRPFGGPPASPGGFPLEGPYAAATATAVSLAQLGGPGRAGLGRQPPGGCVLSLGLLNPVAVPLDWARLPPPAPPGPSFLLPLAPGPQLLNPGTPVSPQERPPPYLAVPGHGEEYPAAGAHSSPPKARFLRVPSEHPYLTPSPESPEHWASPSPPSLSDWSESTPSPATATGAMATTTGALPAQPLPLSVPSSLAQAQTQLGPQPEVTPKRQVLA
The nature of assay [20]: probe aEGFR binding to arrayed compounds – biochemical, biotinylated probe, 635/667 nm fluorescence, primary screen (AID 1097).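 Note: probe is a biotinylated anti-EGFR antibody binding compounds printed on slides; score combines fluorescence near 667 nm and signal to noise of each spot.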 As to conditions: small-molecule microarray, higher = more signal.

Turning to `CCC(CC)C(O)C1C=CC2C(=O)N(c3ccccc3)C(=O)C2N1Nc1ccc(C(C)C)cc1` (stereo not given), the composite z-score in [1] was 0.251; in assay [2], -0.207; in assay [3] it was 0.0495; in assay [4] it was 0.687; in assay [5], 1.64; in assay [6], 1.23. The composite z-score in [7] is 1.28; in assay [9], 1.21; in assay [10] it was -0.195; in assay [11], 1.43; in assay [15] it was 3.12; in assay [17], 0.0659. In addition, the values for the composite z-score in assay [18], in assay [19] and in assay [20] were 0.152, 1.03 and 0.118, respectively. The z-score is -0.963 (inactive) in [8]; 0.727 (inactive) in assay [12]; 0.065 (inactive) in [13]; 1.23 (inactive) in assay [14]; -0.63 (inactive) in [16].
Take `CCCNC(=O)[C@@]1(c2ccc([N+](=O)[O-])cc2)CC(=O)N(C2CCCCC2)[C@@H]1c1ccc(CO)cc1`: the composite z-score in [1] is -0.0597; in assay [2], 0.256; in assay [3], -0.0133; in assay [4], 0.588; in [5] it was 1.03; in assay [6], 0.675. The composite z-score in assay [7] came to 1.27; in [9], 0.565; in assay [10] it was 0.113; in [11] it was 1.57; in assay [15], 2.8; in [17] it was 0.0744. Further, the figures for the composite z-score in assay [18], in assay [19] and in [20] were 1.65, 1.04 and -0.0729, respectively. Besides, the z-score in [8] was -1.31 (inactive); in assay [12], 1.3 (inactive); in assay [13], -0.514 (inactive); in [14], 1.11 (inactive); in assay [16], 0.824 (inactive).
As for `O=C1OCC=C[C@H]2OC34C=CCN(c5ccc(Cl)cc5)C(=O)[C@H]3N(CCO)C(=O)[C@@H]4[C@@H]12` (stereo not given in full), the composite z-score was 0.601 in assay [1]; -0.515 in assay [2]; -0.147 in [3]; -0.0609 in assay [4]; -1.09 in assay [5]; -0.0774 in [6]. The composite z-score is 1.04 in assay [7]; -0.915 in [9]; -0.137 in assay [10]; 0.197 in assay [11]; 2.87 in assay [15]; -0.286 in assay [17]. The results for the composite z-score in [18], in assay [19] and in [20] were -2.04, -0.368 and -0.321, respectively. For the same molecule, the z-score was 0.782 (inactive) in assay [8]; -0.23 (inactive) in assay [12]; -0.846 (inactive) in assay [13]; 0.0595 (inactive) in assay [14]; -0.297 (inactive) in assay [16].
In the case of `CC(C)(C)N1CC=CC23O[C@@H]4C=CCCOC(=O)C4[C@H]2C(=O)N(CCO)[C@@H]3C1=O` (stereo not given in full), the composite z-score was -0.0666 in assay [1]; -0.46 in [2]; -0.132 in assay [3]; -0.133 in [4]; -0.717 in assay [5]; 0.767 in [6]. The composite z-score in assay [7] is 1.48; in [9], -0.474; in assay [10] it was -0.236; in assay [11], 0.13; in assay [15] it was -1.67; in [17] it was -0.267. Besides, the composite z-score in [18] is -0.365; in assay [19] it was -0.696; in [20] it was -0.112. Also, the z-score is 0.22 (inactive) in [8]; -0.125 (inactive) in [12]; -0.229 (inactive) in [13]; -0.0913 (inactive) in assay [14]; 0.976 (inactive) in assay [16].
On to `COCC1=C2[C@@H](CCc3ccccc3)OB(O)C[C@@H]2[C@@H]2C(=O)C=CC(=O)[C@@H]2C1`, for which the composite z-score was -0.265 in assay [1]; 0.42 in [2]; -0.051 in assay [3]; 0.328 in assay [4]; 0.386 in assay [5]; 0.404 in [6]. Also, the composite z-score was 0.952 in [7]; 0.182 in assay [9]; -0.0708 in [10]; 1.57 in assay [11]; 1.32 in assay [15]; -0.143 in [17]. The results for the composite z-score in [18], in [19] and in assay [20] were 0.883, 1.12 and -0.106, respectively. Moreover, the z-score in assay [8] was -0.632 (inactive); in assay [12] it was 0.506 (inactive); in assay [13], -2.86 (inactive); in assay [14] it was -0.288 (inactive); in assay [16], -0.224 (inactive).
As to `C=C(C)c1cc2c(c(CCCCCC)n1)[Si](C(C)C)(C(C)C)OC2`, the composite z-score in assay [1] was -0.392; in assay [2] it was -1.42; in [3], -0.157; in assay [4], -1.05; in assay [5], -1.03; in assay [6] it was -0.792. Also, the composite z-score in assay [7] was -1.02; in assay [9], -0.437; in assay [10] it was 0.0201; in assay [11] it was -0.293; in assay [15], -1.03; in assay [17], -0.193. Moreover, the composite z-score in [18] is -0.714; in [19], -0.64; in [20] it was -0.287. Further, the z-score was -0.647 (inactive) in [8]; 1.21 (inactive) in assay [12]; 0.653 (inactive) in assay [13]; -0.9 (inactive) in [14]; -1.17 (inactive) in [16].
